Test results: PubChem BioAssay AID1159580 (chemical genetic matrix, 2015)
Hit rate of the full screen: of about 5,500 compounds, about 2,000 (36%) were called active. About 18% were inconclusive and are not listed. No stated cut-off is given here; in the data, active means normalized growth mostly below about 0.91 (no sharp cut-off); inconclusive means no clear call, values can overlap the other calls; inactive means mostly above about 0.92. Some of the results follow.

Test: chemical genetic growth profiling, strain panel (AID 1159580);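 further: tested at 20 µM; growth read once vehicle control cultures reached saturation at 30 °C; 1 = growth at the plate median or of vehicle wells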
Conditions: S. cerevisiae deletion strains, growth OD

Measured: normalized growth

COc1ccc(C2=C(C(C)=O)C(C)=NC(=S)C2C#N)cc1 (stereo not given)
active: locus YPR135W, strain CTF4, stronger effect = lower value 0.356
inactive: locus YAL013W, strain DEP1, stronger effect = lower value 1.01 | locus YBR229C, strain ROT2, stronger effect = lower value 1.02 | locus YCL061C, strain MRC1, stronger effect = lower value 1.01 | locus YDL101C, strain DUN1, stronger effect = lower value 1.05 | locus YDR150W, strain NUM1, stronger effect = lower value 0.933 | locus YEL061C, strain CIN8, stronger effect = lower value 1.04 | locus YGR078C, strain PAC10, stronger effect = lower value 0.993 | locus YHR030C, strain SLT2, stronger effect = lower value 0.947 | locus YHR087W, strain rtc3, stronger effect = lower value 1.04 | locus YJL187C, strain SWE1, stronger effect = lower value 1 | locus YJR043C, strain POL32, stronger effect = lower value 1.04 | locus YJR075W, strain HOC1, stronger effect = lower value 1.01 | locus YKL190W, strain CNB1, stronger effect = lower value 0.987 | locus YLR039C, strain RIC1, stronger effect = lower value 0.977 | locus YLR058C, strain SHM2 (second series), stronger effect = lower value 0.994 | locus YLR085C, strain ARP6, stronger effect = lower value 0.89 | locus YLR262C, strain YPT6, stronger effect = lower value 0.972 | locus YML094W, strain GIM5, stronger effect = lower value 1.12 | locus YMR219W, strain ESC1, stronger effect = lower value 0.998 | locus YMR263W, strain SAP30, stronger effect = lower value 0.905 | locus YMR307W, strain GAS1, stronger effect = lower value 0.702 | locus YNL128W, strain TEP1, stronger effect = lower value 0.983 | locus YNL153C, strain GIM3, stronger effect = lower value 1.03 | locus YNL298W, strain CLA4 (second series), stronger effect = lower value 0.89 | locus YNL322C, strain KRE1, stronger effect = lower value 1 | locus YNR030W, strain Alg12, stronger effect = lower value 0.987 | locus YOL006C, strain TOP1, stronger effect = lower value 0.754 | locus YPL055C, strain LGE1, stronger effect = lower value 0.97 | locus YPL241C, strain CIN2, stronger effect = lower value 0.943
